# GAA850 FXN act – increases GAA850 frataxin promoter reporter activity; activation, % at 6 µM; 360,000 compounds, 0.56% hits; HEK293 lucGAA850 FXN promoter luciferase reporter, 24 h; percent of 10 µM SAHA response;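 active = activation above the average of all compounds screened plus 3 SD, cutoff fixed separately per campaign, cut at about 7.5% in these data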;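 also: 0% = DMSO wells and 100% = 10 µM SAHA wells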
# HSP90 inh – blocks HSP90-mediated luciferase refolding in reticulocyte lysate; Rabbit reticulocyte lysate, luciferase refolding luminescence, 3 h; AID 1789; 290,000 compounds, 0.91% hits; inhibition, % at 5.6 µM;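 active = inhibition above the screen-wide mean plus 3 SD, computed separately per campaign, cut at about 16% in these data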;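 also: 0% = DMSO wells and 100% = 60 µM geldanamycin wells; inhibitors lower the luminescence because luciferase stays unfolded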
# SMARCA2 activ – SMARCA2 function activation, primary screen; 370,000 compounds, 1% hits; MG213 cells, MMTV-luciferase reporter, dexamethasone, overnight; AID 652017; activation, % at 9.1 µM; in the data active = activation above about 7.8%;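 also: 0% = vehicle wells and 100% = reference activator wells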
# HSF1 inhib – HSF1 inhibition | 300,000 compounds, 0.77% hits | AID 2098 | NIH3T3-HGL HSE-luciferase, MG132-induced, luminescence 8 h; hits give low values | activity change, negative = inhibition, % at 7.5 µM (by protocol);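 active = more than half of replicate wells show activity change below -50%, luminescence cut by over half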;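 also: luciferase reports HSF-1 transcriptional activity via heat shock element; 0% = median of DMSO wells and -100% = zero luminescence signal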
# PG9 Ab binder – binds the HIV-1 gp120 antibody PG9 | TR-FRET gp120-PG9 antibody binding | inhibition, % at 6.7 µM | 360,000 compounds, 0.43% hits; in the data active = inhibition above about 8.5%
# AI-2 QS mod – modulators of Vibrio harveyi AI-2 quorum sensing system | Vibrio harveyi JMH597 AI-2 luminescence/OD600 ratio, 9 h; hits give low values; strain lacks LuxN and CqsS sensors; 0 = neutral-control median | activity change, % at 7.5 µM | 300,000 compounds, 0.4% hits; in the data active = activity change below about -75%, passing the limit was not always enough;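 also: luminescence divided by OD600 gain over 9 h not by final OD600 alone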
# PG9 bind confirm – confirmation of small molecules binding HIV-1 gp120 antibody PG9; shares compounds with PG9 Ab binder; TR-FRET PG9 antibody binding, biochemical; inhibition, % at 6.7 µM; 1,500 compounds, 90% hits; AID 651571; in the data active = inhibition above about 9%
# PGV04 counter – PGV04 control antibody binding, counter-screen; TR-FRET PGV04 antibody-gp120 binding, biochemical; 1,500 compounds, 95% hits; shares compounds with PG9 Ab binder; inhibition, % at 6.7 µM; in the data active = inhibition above about 9.5%
# PG9 binder DR – small molecules binding HIV-1 gp120 antibody PG9 | shares compounds with PG9 Ab binder | TR-FRET PG9 antibody-gp120 binding inhibition | IC50, µM | 95 tested, under 10 active | AID 651848; in the data active = IC50 below about 10 µM
# PGV04 DR counter – counter-screen for PG9 binders: binding to control antibody PGV04 | shares compounds with PG9 Ab binder | TR-FRET binding to control antibody PGV04 | IC50, µM | 95 compounds, 20% hits
# PG126 DR counter – counter-screen for PG9 binders: binding to control antibody PG126; shares compounds with PG9 Ab binder; IC50, µM; TR-FRET binding to antibody PG126, counterscreen; 95 compounds, 20% hits; AID 651939
# An asterisk follows results filed as active; i = inactive; . = no result given; ! = not confirmed by another sample. Only some compounds are listed: those with a hit (about 3.4% of all), similar ones and a draw of the others. Rule as the data show it, unless noted: active = IC50 below about 9 µM; inactive = the rest.
SMILES,GAA850 FXN act,HSP90 inh,SMARCA2 activ,HSF1 inhib,PG9 Ab binder,AI-2 QS mod,PG9 bind confirm,PGV04 counter,others
COc1ccc(S[C@]2(C(=O)N(C)C)CC(=O)N(C(=O)c3ccccc3)[C@@H]2c2ccc(OC)cc2)cc1,.,.,-1,.,.,.,.,.,
Cc1cc2sc(C(=O)O)c(C)c2s1,-2,-3,0,0,16*,74,21*,28*,
CN(C)CCCNc1nc(-c2ccc(Cl)cc2)nc2ccccc12,4,-1,1,2,1,-12,.,.,
Cc1cc(OCC(=O)NCCc2ccc(S(N)(=O)=O)cc2)c2c(C)c(C)c(=O)oc2c1,0,-1,3,-2,10*,10,14*,25*,
CCC(=O)Nc1ccc2c(c1)ncn2-c1ccc(OC)cc1,1,-3,2,-1,1,7,.,.,
COc1ccc(-c2c(C)sc(NC(=O)c3ccnn3C)c2C#N)cc1,1,-1,-1,3,52*,-3,60*,61*,
CCCCOCCCNC(=O)C[C@H]1C[C@@]2(C(=O)OC)C(=C[C@H](C(C)C)O[C@@H]2C2CC2)N(Cc2cccc3ccccc23)C1=O,.,.,-6,.,.,.,.,.,
S=c1nc(Cc2ccccc2)[nH]c2ccccc12,3,-4,-1,5,25*,-27,16*,13*,PG9 binder DR=>67;PGV04 DR counter=i;PG126 DR counter=i
COc1cccc(C2C(C(=O)c3cc4ccccc4o3)=C(O)C(=O)N2c2cc(C)on2)c1OC (configuration not stated),-2,3,0,5,19*,36,27*,43*,
COc1ccc(C(=O)c2ccc(OC)c(Br)c2)cc1Br,0,1,-2,-2,19*,15,12*,14*,
NC(=O)c1ccc(NC(=O)COC(=O)c2c[nH]c3ccccc23)cc1,1,.,-3,.,10*,.,8.9*,16*,
O=C(/C=C/c1c(Cl)cccc1Cl)N1CCN(c2ncccn2)CC1,2,1,-1,0,0,19,.,.,
CCOC(=O)CSc1nc2cc3c(cc2cc1C#N)OCO3,4,2,6,.,49*,.,44*,62*,
O=C(NC1CCCC1)[C@@H]1CCCN1C(=O)[C@@H](NS(=O)(=O)c1ccc(F)cc1F)c1ccccc1,.,.,-4,.,-1,.,.,.,
CN1CCc2cccc3c2[C@H]1Cc1ccc(O)c(O)c1-3,3,6,0,10,11*!,11,12*,15*,
N#Cc1c(N)nc(SCC(=O)NC2CCCCC2)c(C#N)c1-c1ccc(Cl)cc1,1,11,-3,-16,18*,24,26*,29*,
CC(C)Cc1ccc(C(=O)NCCOc2ccccc2)o1,1,15,0,46,-2,10,.,.,
COC(=O)[C@@]12CCCCC=C1N(CCc1ccc(Cl)cc1)C(=O)[C@H]2CC(=O)NCCCCc1ccccc1,.,.,-3,.,.,.,.,.,
O=C(N[C@H](C(=O)N1CCC[C@H]1C(=O)NC1CCCC1)C1CCCCC1)c1ccc(Cl)c(Cl)c1,.,.,-3,.,4,.,.,.,
CCc1ccc(NC(=O)CSc2nnc(-c3n[nH]c4ccccc34)n2-c2ccccc2)cc1,4,7,-4,5,9.8*,20,15*,24*,
